Assay results taken from the supplement of paper PMC3334620.
Whole data set: some 33,000 sequences, median “E-score (-0.5 to 0.5)” near -0.016, cut for the highest 2% near 0.32. What follows is part of a selection rich in the highest values, with near analogues and random picks from the rest.

What follows are sequences tested against T1, Stp1 (UniProt B3LFK1) (assay: PBM E-score (8-mer binding enrichment) (E-score (-0.5 to 0.5)); higher = stronger / more preferred TF binding). Details: protein concentration: 200 nM; construct: GST-full length.
T1 sequence: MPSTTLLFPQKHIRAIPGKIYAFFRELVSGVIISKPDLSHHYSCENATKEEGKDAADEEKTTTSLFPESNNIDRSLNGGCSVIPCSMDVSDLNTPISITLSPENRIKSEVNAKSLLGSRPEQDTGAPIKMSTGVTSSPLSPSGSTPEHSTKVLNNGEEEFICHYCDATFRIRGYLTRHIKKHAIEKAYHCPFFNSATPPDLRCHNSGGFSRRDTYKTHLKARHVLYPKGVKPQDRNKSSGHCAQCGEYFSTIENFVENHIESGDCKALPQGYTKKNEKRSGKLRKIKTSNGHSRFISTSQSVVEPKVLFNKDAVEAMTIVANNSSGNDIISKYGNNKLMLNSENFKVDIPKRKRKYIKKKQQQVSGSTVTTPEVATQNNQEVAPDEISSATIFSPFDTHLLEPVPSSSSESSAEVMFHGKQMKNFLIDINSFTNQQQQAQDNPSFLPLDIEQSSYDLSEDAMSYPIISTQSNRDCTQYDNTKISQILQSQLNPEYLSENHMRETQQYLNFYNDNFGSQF
Procedure, shortened: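 Using PURExpress in vitro transcription/translation, GST-tagged yeast transcription factors were made in full-length or DNA-binding-domain form. These were applied at about 100-200 nM to double-stranded universal all-10-mer Agilent arrays, and bound protein was detected with fluorescent anti-GST. Scans were normalised with masliner before the Universal PBM Analysis Suite assigned E-scores to ungapped eight-base words pooled with their reverse complements.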
GATGCGGC was tested, and the “PBM E-score” value was 0.47.
For ACTCGGCA, the “PBM E-score” value was 0.324.
For CGAAGTGA, the “PBM E-score” value was 0.00778.
For ATGCGGCA, the “PBM E-score” value was 0.467.
For GGGCCGTA, the “PBM E-score” value was 0.369.
AGAACGCA was tested, and the “PBM E-score” value was -0.00423.
ACCGGCTG was tested, and the “PBM E-score” value was -0.0577.
With AGCCCACT the “PBM E-score” value was -0.203.
For CACAGTAA, the “PBM E-score” value was 0.209.
In the case of CTCGCGCC, the “PBM E-score” value is reported as 0.295.
AGAGCGGC was tested, and the “PBM E-score” value was 0.307.
In the case of ACGCGCCC, the “PBM E-score” value is reported as 0.289.
In the case of TGCAGGCA, the “PBM E-score” value is reported as -0.105.
With CACCCTAG the “PBM E-score” value was -0.172.
In the case of TCCGTTCA, the “PBM E-score” value is reported as 0.0192.
In the case of AGTGAACC, the “PBM E-score” value is reported as 0.00324.
In the case of CGAACGGC, the “PBM E-score” value is reported as 0.467.
In the case of GAGGCCAA, the “PBM E-score” value is reported as -0.164.
AATGGCAT was tested, and the “PBM E-score” value was 0.356.
GACGCGCC was tested, and the “PBM E-score” value was 0.348.
CCCGCGCG was tested, and the “PBM E-score” value was 0.328.
AAGCGGTC was tested, and the “PBM E-score” value was -0.149.
For CATTGCGC, the “PBM E-score” value was 0.0607.
With ACTATACC the “PBM E-score” value was -0.017.
For GCCGCAGC, the “PBM E-score” value was 0.394.
ATTGAGGA was tested, and the “PBM E-score” value was -0.0544.
For GTGCGGGA, the “PBM E-score” value was 0.041.
For CCCGTGAG, the “PBM E-score” value was -0.0263.
In the case of GAGTAGAC, the “PBM E-score” value is reported as 0.0184.
In the case of CCGCGGGA, the “PBM E-score” value is reported as 0.218.
In the case of CATAATGC, the “PBM E-score” value is reported as 0.0509.
For CGTAAGGC, the “PBM E-score” value was 0.358.
For ACGGGGAT, the “PBM E-score” value was -0.0326.
With CCTAAGCC the “PBM E-score” value was -0.355.
AGTAGTCG was tested, and the “PBM E-score” value was -0.0173.
With TAGCTGAA the “PBM E-score” value was -0.0818.
For CCCGCAGC, the “PBM E-score” value was -0.123.
AGAACCTA was tested, and the “PBM E-score” value was -0.109.
With GATCCTAC the “PBM E-score” value was -0.1.
In the case of GGGCGTAC, the “PBM E-score” value is reported as -0.134.
In the case of AAGTGCCA, the “PBM E-score” value is reported as 0.163.
In the case of AGGCGGGA, the “PBM E-score” value is reported as -0.183.
For GCAGTGCA, the “PBM E-score” value was -0.0796.
In the case of CAGAAAGG, the “PBM E-score” value is reported as 0.0864.
For GCGCCGAC, the “PBM E-score” value was 0.309.
With ATCGGCGG the “PBM E-score” value was 0.262.
In the case of GACCAGCC, the “PBM E-score” value is reported as -0.259.
For CGTTGCTC, the “PBM E-score” value was 0.0478.
GTCTCTAA was tested, and the “PBM E-score” value was -0.0881.
For GGCGCGTA, the “PBM E-score” value was 0.186.
ACGCCGAG was tested, and the “PBM E-score” value was 0.0836.
With GCCGCGTA the “PBM E-score” value was 0.465.
In the case of CGAGCTAG, the “PBM E-score” value is reported as -0.0273.
CACGTGGC was tested, and the “PBM E-score” value was 0.213.
For AGTATTCG, the “PBM E-score” value was 0.0476.
AGCATGCG was tested, and the “PBM E-score” value was 0.016.
GCCGTTTA was tested, and the “PBM E-score” value was 0.443.
With CGCAGTTA the “PBM E-score” value was 0.0737.
In the case of CCGCGTGC, the “PBM E-score” value is reported as 0.329.
For CGCCTTTA, the “PBM E-score” value was 0.129.
With GCTTGAAC the “PBM E-score” value was 0.111.
In the case of GTTGGCAA, the “PBM E-score” value is reported as 0.0689.
With CCCCCTAG the “PBM E-score” value was -0.354.
With AACGGGCT the “PBM E-score” value was -0.293.
For CCGCGTCG, the “PBM E-score” value was 0.355.
In the case of CGCGGCTC, the “PBM E-score” value is reported as 0.464.
AACCGCAC was tested, and the “PBM E-score” value was 0.0401.
In the case of ATGCACTC, the “PBM E-score” value is reported as -0.0521.
For AGTTAAGG, the “PBM E-score” value was -0.0459.
For ATTGGTGA, the “PBM E-score” value was -0.0777.
CCCGCTCC was tested, and the “PBM E-score” value was -0.241.
For CCGCGACG, the “PBM E-score” value was 0.197.
For ACAACAAT, the “PBM E-score” value was 0.0375.
With AACGGGCG the “PBM E-score” value was 0.154.
In the case of AGCCACTC, the “PBM E-score” value is reported as 0.0834.
For CTCATCTC, the “PBM E-score” value was 0.0521.
In the case of ATCCGTGC, the “PBM E-score” value is reported as 0.41.
In the case of CGCACGGA, the “PBM E-score” value is reported as 0.39.
For CATTGCCA, the “PBM E-score” value was -0.0509.
CCAACTGA was tested, and the “PBM E-score” value was -0.167.
With ACAGGGTA the “PBM E-score” value was -0.125.
AGCGCCGG was tested, and the “PBM E-score” value was 0.174.
With ATGAGGTG the “PBM E-score” value was -0.0679.
For GGGCATAA, the “PBM E-score” value was 0.0801.
For AGCCGCTA, the “PBM E-score” value was 0.119.
For CACCTCAA, the “PBM E-score” value was 0.0958.
With ACGTATAA the “PBM E-score” value was 0.113.
ACAGGGGT was tested, and the “PBM E-score” value was -0.338.
With ACAATCAT the “PBM E-score” value was -0.00872.
In the case of GTCTGTCA, the “PBM E-score” value is reported as -0.00712.
In the case of AGCGCCTC, the “PBM E-score” value is reported as 0.389.
CAGAGTCG was tested, and the “PBM E-score” value was -0.204.
With AGACGGGA the “PBM E-score” value was -0.12.
For AGTAAGGC, the “PBM E-score” value was 0.163.
In the case of AAGGCAAG, the “PBM E-score” value is reported as 0.0628.
In the case of TACTCTAA, the “PBM E-score” value is reported as 0.034.
With AGGAGAAT the “PBM E-score” value was -0.17.
For CCTGCGCC, the “PBM E-score” value was 0.295.
GGCGTTTA was tested, and the “PBM E-score” value was 0.337.
AAAGGCTT was tested, and the “PBM E-score” value was -0.0867.
In the case of CGCTTACA, the “PBM E-score” value is reported as 0.0771.
ACAAGGGA was tested, and the “PBM E-score” value was -0.144.
For ATATATAG, the “PBM E-score” value was 0.318.
In the case of AGGCGCGG, the “PBM E-score” value is reported as 0.355.
With CGAGTCCG the “PBM E-score” value was 0.128.
With CCCAAATA the “PBM E-score” value was -0.153.
ACAACGGC was tested, and the “PBM E-score” value was 0.308.
With AGTAGTGA the “PBM E-score” value was -0.0104.
With ACTCTCCC the “PBM E-score” value was -0.159.
With GAGCAGAA the “PBM E-score” value was -0.0386.
With GCGGCAAA the “PBM E-score” value was 0.383.
In the case of AGCTACCG, the “PBM E-score” value is reported as -0.16.
AATGGCAC was tested, and the “PBM E-score” value was 0.275.
